Screens deposited in PubChem BioAssay by several laboratories.
PAX8 inh HTS: lowers PAX8-driven luciferase in RMG-I cells | RMG-I TPO-luciferase reporter, SteadyGlo, 24 h | AID 652154 | inhibition, % at 12.6 µM | hit rate 1.2% among 360,000;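 active = mean replicate inhibition at least 60% with every replicate also reaching 60%; inconclusive = only one of the two criteria is met; inactive = mean below 60% and not all replicates reaching 60%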;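 also: luciferase light reporting Pax8 driven TPO promoter activity; plate controls were median of neutral control wells for no effect and mitoxantrone controls for full effect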
ABHD5 PLIN5 PPI: ABHD5-PLIN5 protein interaction inhibition; Split G. princeps luciferase complementation, luminescence, 4 h; hit rate 0.78% among 360,000; AID 602281; inhibition, % at 4 µM; Q00G26+Q8WTS1;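 active = inhibition above the mean inhibition across every tested compound plus 3 SD, cut at about 22% in these data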;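 also: 0% = DMSO only wells and the 100% control is not disclosed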
Target sequence (Q00G26 whole entry, looked up): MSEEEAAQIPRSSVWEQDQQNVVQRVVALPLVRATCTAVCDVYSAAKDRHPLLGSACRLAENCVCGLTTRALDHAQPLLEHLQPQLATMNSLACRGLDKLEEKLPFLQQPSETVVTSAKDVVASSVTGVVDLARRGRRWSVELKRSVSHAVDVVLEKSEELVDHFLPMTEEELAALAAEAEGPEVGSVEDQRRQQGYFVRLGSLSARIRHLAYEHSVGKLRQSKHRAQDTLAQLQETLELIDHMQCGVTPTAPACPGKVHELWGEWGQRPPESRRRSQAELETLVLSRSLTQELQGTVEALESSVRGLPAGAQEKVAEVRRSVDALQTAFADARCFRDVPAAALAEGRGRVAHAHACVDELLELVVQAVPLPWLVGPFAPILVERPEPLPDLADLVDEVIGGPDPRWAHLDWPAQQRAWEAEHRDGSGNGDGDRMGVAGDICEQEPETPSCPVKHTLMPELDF
Target sequence (Q8WTS1 whole entry, looked up): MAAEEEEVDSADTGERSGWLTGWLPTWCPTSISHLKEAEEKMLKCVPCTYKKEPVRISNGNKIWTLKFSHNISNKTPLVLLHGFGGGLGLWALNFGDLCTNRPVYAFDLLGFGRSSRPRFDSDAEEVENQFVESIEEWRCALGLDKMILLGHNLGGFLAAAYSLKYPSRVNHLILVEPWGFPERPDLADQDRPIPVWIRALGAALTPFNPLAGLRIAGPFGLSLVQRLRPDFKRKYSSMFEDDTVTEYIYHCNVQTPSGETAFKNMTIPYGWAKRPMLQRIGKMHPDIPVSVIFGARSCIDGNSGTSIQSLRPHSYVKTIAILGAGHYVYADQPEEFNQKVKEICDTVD
Peg3 prom inh: Peg3 promoter activity inhibition. HeLa PEG-Prom luciferase reporter, luminescence, overnight. inhibition, % at 20 µM. hit rate 1.7% among 360,000;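 active = inhibition of at least 50% at 20 µM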
EWS-Fli inh: EWS/Fli transcriptional activity inhibition; hit rate 0.67% among 350,000; A673 NR0B1-luciferase reporter, viability-normalised; inhibition, % at 12.6 µM; AID 651661;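 active = mean inhibition of at least 50% after viability correction, with every replicate also passing that limit; inconclusive = mean reaches 50% but only one of two replicates passes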;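 also: firefly luciferase signal divided by Alamar Blue viability fluorescence both relative to DMSO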
MITF TRPM1 inh: inhibitors of MITF-driven TRPM1 promoter in melanoma cells; SK-MEL-5 TRPM1 promoter luciferase, 24 h; inhibition, % at 12.5 µM; AID 488899; hit rate 0.83% among 330,000;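 active = mean inhibition across replicates of 60% or more, whatever share of single replicates reaches that level; inconclusive = some that reach 60%, reason not given; inactive = mean inhibition across replicates below 60%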
Shn3 3UTR inh: Schnurri-3 reporter inhibition in Clone20 osteoblasts; Clone20 osteoblast Shn3 3'UTR firefly luciferase, 24 h; inhibition, % at 12.5 µM; hit rate 0.52% among 360,000; AID 588674;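 active = mean inhibition of at least 75% with every replicate also reaching 75%; inconclusive = mean inhibition at least 75% but some replicate below; inactive = mean inhibition below 75%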;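 also: 0% = median of neutral control wells and 100% = pilot-screen positive control compound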
Active calls of the source: *; ? = inconclusive; . = no result shown; ! = not confirmed by another sample. Shown are actives, neighbours in structure and some others; about 3% of the full set was active somewhere.

SMILES	PAX8 inh HTS	ABHD5 PLIN5 PPI	Peg3 prom inh	EWS-Fli inh	MITF TRPM1 inh	Shn3 3UTR inh
Cc1ccc(-c2nc(Nc3ccc(O)cc3)c3ccccc3n2)cc1	21	9	59*	-31	-15	15
CCC(=O)NC(c1cccc([N+](=O)[O-])c1)c1c(OC(C)=O)ccc2ccccc12 (stereo not drawn)	.	-1	19	.	7	-1
CCCC(=O)Nc1nc(C)c(-c2csc(Nc3cc(OC)ccc3OC)n2)s1	48	-19	28	32	10	11
COc1ccc(S(=O)(=O)Nc2ccc3c(c2)C(=O)N([C@@H](C)CO)C[C@H](C)[C@@H](CN(C)S(=O)(=O)c2ccc(Cl)cc2)OCCCC[C@@H](C)O3)cc1	67*	.	.	-6	.	.
O=C(C[C@H]1CC[C@@H]2[C@H](COC[C@H](O)CN2C(=O)Nc2cc(Cl)cc(Cl)c2)O1)NCC1CCCCC1	-21	.	.	10	.	.
CCCCN(C(=O)c1ccccc1F)c1c(N)n(CCC)c(=O)[nH]c1=O	-11	2	73*	-8	19	3
CC(C)CC(NC(=O)c1ccc(Cl)cc1)C(=O)OCC(=O)c1ccc2c(c1)NC(=O)CO2 (stereo not drawn)	.	-6	84*	.	56	87*
Cc1ccccc1Nc1c(-c2ccccn2)nc2ccccn12	30	-6	18	52*	34	55
CC(=NCCN1CCN(C(C)=C2C(=O)c3ccccc3C2=O)CC1)C1=C(O)CC(C)(C)CC1=O	101*	7	2	-2	8	2
O=C(C[C@@H]1CC[C@H]2[C@@H](COC[C@@H](O)CN2Cc2ccc(Oc3ccccc3)cc2)O1)N1CCN(c2ccccc2)CC1	64*	.	.	36	.	.
CCc1nc2ccc(C(=O)Nc3cc(-c4ccccc4)ccc3OC)cn2c1N(CCN(C)C)CC1CC1	30	8	98*	42	.	-3
COc1ccccc1NC(=O)N1C[C@@H](O)COC[C@@H]2O[C@@H](CC(=O)NCCc3ccccc3)CC[C@H]21	9	.	.	2	.	.
CO[C@H]1CN(C)C(=O)c2cc(NC(=O)Nc3ccccc3F)ccc2OC[C@H](C)N(CC2CC2)C[C@H]1C	13	.	.	-5	.	.
C[C@@]12C(=O)OC(=O)[C@]1(C)C1CCC2O1	112*	12	84*	0	80*	94*
O=C(N[C@@H]1C/C=C\C[C@H](CC(=O)N(CCO)Cc2ccccc2)C(=O)NC[C@@H](c2ccccc2)OC1=O)OCC1c2ccccc2-c2ccccc21	10	-10	42	10	21	90*
CC(C)NC(=O)N1CC2(C1)[C@@H](c1ccccc1)[C@@H](CO)N2C(=O)c1ccccn1	-11	.	.	5	.	.
NC(=O)CC(NC(=O)Cc1cccc2ccccc12)c1ccc(NC2CCCC2)c([N+](=O)[O-])c1 (stereo not drawn)	-13	4	-3	-3	-1	4
O=C(CSc1ncccc1-c1nc2ccccc2[nH]1)N1CCc2ccccc21	90*	6	-53	-48	-28	-48
COc1ccccc1S(=O)(=O)N(C)C[C@@H]1Oc2cc(C#CCC(C)C)ccc2S(=O)(=O)N([C@H](C)CO)C[C@@H]1C	27	0	1	17	.	19
COCCNC(=O)C[C@@H]1C[C@H]2c3cc(NC(=O)NC4CCCCC4)ccc3O[C@H]2[C@@H](CO)O1	-10	.	.	1	.	.
COc1ccc(C[C@H]2CN3C(=NC[C@@H]3Cc3ccccc3)N2CCNC(=O)c2ccc(C)c(Br)c2)cc1	.	11	97*	.	31	-7
C[C@H]1CN([C@@H](C)CO)C(=O)c2cc(NC(=O)CCC(F)(F)F)ccc2O[C@H]1CN(C)CC1CC1	-2	.	.	2	.	.
CCc1ccccc1NC(=O)CN(C)C(=O)Cn1cnc2ccc(Cl)cc2c1=O	-1	9	10	-2	-3	2
COc1cc2c3nnc(-c4ccc(F)cc4)c-3cn(Cc3ccc(F)cc3)c2cc1OC	26	3	98*	35	73*	-13
Cn1nnnc1Sc1c(Cl)cccc1[N+](=O)[O-]	-5	1	-2	.	30	-1
SMILES	PAX8 inh HTS	ABHD5 PLIN5 PPI	Peg3 prom inh	EWS-Fli inh	MITF TRPM1 inh	Shn3 3UTR inh
C[C@H](CO)N1C[C@H](C)[C@H](CN(C)S(C)(=O)=O)Oc2cc(C#CC3CC3)ccc2S1(=O)=O	-4	.	.	-6	.	.
COc1cccc(C(=O)OCC(=O)NC23CC4CC(CC(C4)C2)C3)c1	1	4	-11	5	3	-2
CC12CCC(=O)N1C(C(=O)OCC(=O)Nc1cccc(S(=O)(=O)N3CCCCCC3)c1)CS2 (stereo not drawn)	84*	-4	14	9	1	-23
O=C(O)c1ccc(-n2ncc(Cl)c(Cl)c2=O)cc1	.	8	-16	.	.	57
COc1ccc(-c2cc(C(=O)Nc3cccc(O)c3)no2)cc1	-16	0	-123	69*	9	2
COc1cccc(C(=O)Nc2sc3c(c2C#N)CCN(C(C)=O)C3)c1	18	1	-16	60*	3	8
COc1ccc(NC(=O)Nc2ccc3c(c2)CC(=O)N([C@@H](C)CO)C[C@H](C)[C@@H](CN(C)Cc2ccc(C(F)(F)F)cc2)O3)cc1	70*	.	.	15	.	.
CCC(=O)N1C[C@H](C)[C@@H](OC)CN(C)C(=O)c2ccc(NC(=O)Nc3ccc(Cl)cc3)cc2OC[C@@H]1C	.	.	.	53*	.	.
COc1ccc(CN(CCC(c2ccc(F)cc2)C2CCOC(C)(C)C2)C(=O)c2ccco2)cc1 (stereo not drawn)	-16	3	51*	5	10	8
COc1nc(NCCc2ccc(OC)c(OC)c2)nc(OC)n1	.	6	8	.	-3	-9
OC(CNCC(c1ccc(Cl)cc1Cl)c1c[nH]c2ccccc12)c1ccccc1 (stereo not drawn)	93*	5	110*	48	100*	36
O=C(CSC(=S)N1CCCCC1)c1ccccc1	-41	9	-34	64*	-17	-34
COc1cc(/C=C/C(=O)c2ccc(NS(=O)(=O)c3ccc(C)cc3)cc2)cc(OC)c1O	81*	38*	65*	.	67*	12
C[C@@H]1CN([C@H](C)CO)C(=O)Cc2cc(NC(=O)Nc3ccc(F)cc3)ccc2O[C@H]1CN(C)Cc1ccc(Cl)c(Cl)c1	109*	.	.	5	.	.
COc1ccc(S(=O)(=O)Nc2ccc3c(c2)C(=O)N([C@@H](C)CO)C[C@H](C)[C@@H](CN(C)S(=O)(=O)c2ccc(Cl)cc2)OCCCC[C@H](C)O3)cc1	65*	.	.	21	.	.
C[C@@H]1CCCCO[C@@H](CN(C)Cc2ccc(C(F)(F)F)cc2)[C@H](C)CN([C@@H](C)CO)C(=O)c2cc(NC(=O)CCC(F)(F)F)ccc2O1	-18	.	.	10	.	.
NNC(=O)c1cc(-c2cccs2)nc2ccccc12	12	0	-2	1	0	-1
CC1=CC(=O)C(C(C)C)=C/C1=N/OS(=O)(=O)c1ccccc1	94*	22	106*	42	17	18
Cc1cccc(CSC(Nc2ccc(F)cc2)=C(C#N)C#N)c1	51	-1	62*	.	16	54
O=C(N[C@H]1CC[C@H](CCn2cc(C3CCCC3)nn2)O[C@@H]1CO)c1cccnc1	-2	.	.	.	.	.
